Experimental data taken from publication PMC4336329 (PLoS ONE, 2015).
The whole screen tested about 310,000 compounds, of which about 14,000 (4.5%) showed an effect of 50% or more. Effects have a minus sign here. For the sample, strong results were picked, then their nearest neighbours and some compounds at random.

Each molecule was assayed against human ether-à-go-go-related gene (hERG) potassium channel (human, UniProt Q12809) (assay: primary screen, population patch clamp on CHO cells stably expressing hERG; higher = less effect of the substance).
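Note: peak tail current of the secondary pulse compared with the same well before compound.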

human ether-à-go-go-related gene (hERG) potassium channel, sequence (Q12809 whole entry, looked up): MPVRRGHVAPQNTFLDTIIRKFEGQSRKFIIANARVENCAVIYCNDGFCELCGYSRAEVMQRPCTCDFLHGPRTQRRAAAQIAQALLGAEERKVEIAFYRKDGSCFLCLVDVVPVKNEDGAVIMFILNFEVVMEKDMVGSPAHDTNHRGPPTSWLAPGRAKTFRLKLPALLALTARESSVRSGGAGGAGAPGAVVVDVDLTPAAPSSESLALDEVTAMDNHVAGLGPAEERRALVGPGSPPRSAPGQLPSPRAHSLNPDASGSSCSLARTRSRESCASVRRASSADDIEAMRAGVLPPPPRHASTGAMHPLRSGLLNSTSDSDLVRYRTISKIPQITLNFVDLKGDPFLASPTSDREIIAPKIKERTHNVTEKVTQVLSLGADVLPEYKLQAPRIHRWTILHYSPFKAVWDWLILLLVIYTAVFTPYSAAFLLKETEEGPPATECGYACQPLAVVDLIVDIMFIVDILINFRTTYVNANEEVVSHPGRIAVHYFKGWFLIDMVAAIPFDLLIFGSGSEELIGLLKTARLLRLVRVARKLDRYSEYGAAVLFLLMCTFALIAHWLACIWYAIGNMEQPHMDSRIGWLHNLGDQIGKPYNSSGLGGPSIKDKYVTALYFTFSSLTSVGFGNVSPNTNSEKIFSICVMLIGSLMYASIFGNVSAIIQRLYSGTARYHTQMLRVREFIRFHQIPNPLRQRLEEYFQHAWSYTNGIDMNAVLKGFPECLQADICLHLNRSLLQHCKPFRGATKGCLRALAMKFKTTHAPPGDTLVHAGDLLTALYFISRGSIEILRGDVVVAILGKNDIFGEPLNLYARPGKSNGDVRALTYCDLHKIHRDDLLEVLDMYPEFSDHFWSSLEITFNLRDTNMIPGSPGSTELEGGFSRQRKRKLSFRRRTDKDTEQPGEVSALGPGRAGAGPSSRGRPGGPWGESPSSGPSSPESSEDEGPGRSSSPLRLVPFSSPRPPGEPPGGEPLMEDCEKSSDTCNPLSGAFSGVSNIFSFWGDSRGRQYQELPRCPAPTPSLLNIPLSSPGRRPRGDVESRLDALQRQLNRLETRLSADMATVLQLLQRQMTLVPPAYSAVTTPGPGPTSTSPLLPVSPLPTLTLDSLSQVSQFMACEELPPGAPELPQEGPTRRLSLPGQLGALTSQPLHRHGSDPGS

| Structure (SMILES) | hERG current change (%, negative = inhibition) at 10uM [%] |
| --- | --- |
| CCCCn1c(=O)[nH]c(=O)c2c1nc(-c1cc(Cl)c(OC)c(OC)c1)n2C | 16.2 |
| CC(Oc1ncnc2ccccc12)C(=O)Nc1cccc(S(=O)(=O)N2CCOCC2)c1 (stereo not shown) | -11.3 |
| COc1ccc(CCC(C)NCc2cccc(Br)c2)cc1 (stereo not shown) | -64.6 |
| Cc1cccc(N2CCN(C(=O)c3ccc(-n4cncn4)c([N+](=O)[O-])c3)CC2)c1C | -58.9 |
| CCOC(=O)c1c(NC(=O)CSc2nnc(-c3cccnc3)n2Cc2ccco2)sc(C)c1C | -24.7 |
| Nc1cnc(Nc2ccc(Br)cc2)nc1N.O=S(=O)(O)O | -8.72 |
| CCS(=O)(=O)N1CCCC(C(=O)NC2CCC(C)CC2)C1 (stereo not shown) | 6.05 |
| CN1C[C@@H]2C(c3ccc(Cl)nc3)C3(c4ccc(C#N)cc4)CC2(C3)[C@H]1c1ccccc1 (stereo partly shown) | -54.9 |
| CCN(CC)c1nc(C(N)=O)cc(-c2ccccc2)n1 | -0.608 |
| O=C(NCc1cccc(F)c1)C1CCN(S(=O)(=O)Cc2ccccc2)CC1 | 7.89 |
| C=CCn1c(O)c(N=O)c2cc(C)ccc21 | -8.69 |
| COc1ccc(Cc2nnc(NS(C)(=O)=O)s2)cc1 | 3.9 |
| CN(C)C1=NCCN1CCCC1CCCC1 | -51 |
| CN(C)CCCN(C(=O)c1ccc(Cl)s1)c1nc2cc3c(cc2s1)OCO3 | -69 |
| CCOC(=O)C1CCN(C(=O)CSc2n[nH]c(=O)[nH]c2=O)CC1 | 7.16 |
| CCCOc1ccc(C(C)=O)cc1CC(C(=O)OCC)C(=O)OCC | 1.47 |
| O=C(NCCC1=CCCCC1)C1CCCN(S(=O)(=O)c2ccccc2)C1 (stereo not shown) | 6.97 |
| O=C(NCc1nc2ccccc2[nH]1)c1ccc([N+](=O)[O-])cc1 | -38.5 |
| CCn1c(/C=C/Nc2ccccc2)[n+](CC)c2cc(Cl)c(Cl)cc21.[I-] | -79.3 |
| CCCCCCCOC(=O)c1nc(Cl)c(Cl)c(N)c1Cl | -4.56 |
| Cc1ccc(OC(=O)CCS(=O)(=O)c2ccc(C)cc2)cc1 | -24.4 |
| C[C@@H]1C=C[C@](Cc2ccccc2)(C(=O)NCCc2c[nH]c3ccccc23)N1C(=O)c1ccccc1 | -7.94 |

| Structure (SMILES) | hERG current change (%, negative = inhibition) at 10uM [%] |
| --- | --- |
| Cc1oc2cc3oc(=O)c(CCC(=O)NCCCn4ccnc4)c(C)c3cc2c1C | -41.7 |
| Cn1cc(Br)c(C(=O)Nc2c(F)c(F)c(F)c(F)c2F)n1 | -6.6 |
| Cc1ccc(C(C)NC(=O)c2cccnc2)cc1 (stereo not shown) | 11.2 |
| CC(C)Oc1ccc(S(=O)(=O)N2CCOCC2)cc1NC(=O)CN1C(=O)NC2(CCCC2)C1=O | -17.8 |
| CC(=O)c1ccc(NC(=O)N2CCc3ccccc3C2)cc1 | -0.383 |
| Cc1nnc(-c2cnn(-c3ccccc3)c2N)n1Cc1cccc(C(F)(F)F)c1 | -18.8 |
| CCCCN(CC)Cc1ccc(CNC(=O)Nc2ccc(F)cc2)o1 | -32.1 |
| CCN(CC)CCCNC(=O)c1cc2c(=O)n(CC)c3ccccc3c2s1 | -14.9 |
| CNC(=O)OCc1cccc(COC(=O)NC)n1.Cl | 27.2 |
| CSc1ccccc1NC(=O)Cc1ccccc1 | 13.8 |
| CC(=O)Nc1ccc(NC(=O)c2cc(-n3cnnc3)ccc2Cl)cc1 | 15.7 |
| Nc1c(CO)nnn1-c1ccccc1 | 4.7 |
| COc1ccccc1C(=O)Nc1c(C(=O)N2CCN(C)CC2)oc2ccccc12 | -45.2 |
| CCN(CC)CC(=O)Nc1ccc(Cl)cc1C(=O)c1ccccc1 | -21.2 |
| Fc1cccc(Cl)c1CSc1ccc(-c2cccnc2)nn1 | -68.9 |
| COc1ccc(N(CC(=O)Nc2ccc(F)cc2F)S(=O)(=O)c2c(C)nn(C)c2C)cc1 | -12.4 |
| O=C(C1CCC(=O)N(C2CC2)C1)N1CCC(Oc2ccccc2F)CC1 (stereo not shown) | 2.26 |
| COC(=O)c1ccc(CO/N=C2\CCCc3nonc32)cc1 | -35.1 |
| Ic1ccccc1CN[C@@H]1C2CCN(CC2)[C@@H]1C(c1ccccc1)c1ccccc1.O.O=C(O)C(=O)O | -69.7 |
| Cc1cc(C)n2nc(SCc3nnc(SCc4ccccc4Cl)s3)nc2n1 | 9.19 |
| COc1cc(OC)c(C2=NOC(C(=O)NCc3cccnc3)C2)cc1Cl (stereo not shown) | 13 |
| COc1ccc(C2CC(c3cccs3)=NN2C(=O)CSC2=NCCS2)cc1 (stereo not shown) | -11 |

| Structure (SMILES) | hERG current change (%, negative = inhibition) at 10uM [%] |
| --- | --- |
| CN(C)c1nnnn1-c1ccc(Cl)cc1Cl | 0.276 |
| CCN(CC)c1cc(C)c2cc(NC(=O)c3ccccc3F)ccc2n1 | -81.3 |
| COc1ccc(CCNC(=O)C2CCN(S(=O)(=O)c3ccc(-n4cnnn4)cc3)CC2)cc1OC | -13 |
| CCc1nc(N2CCN(C(=O)c3ccco3)CC2)c2c3c(sc2n1)CCCC3 | -65.3 |
| Cc1ccc(C)c(N2CCN(C(=O)COc3cc(=O)n(C)c4ccccc34)CC2)c1 | -32.3 |
| O=C(C1CCC(=O)N(C2CCCC2)C1)N1CCN(c2ccccc2Cl)CC1 (stereo not shown) | -15.8 |
| CSCCC(=O)N1CCCC(N(C)CCc2ccccc2)C1 (stereo not shown) | -56.8 |
| CC(=O)Nc1ccccc1NC(=O)C/C(C)=N/NC(=O)c1ccncc1 | 19.6 |
| CN(C)C1(CNC(=O)c2cccc(S(=O)(=O)Nc3ccc(Br)cc3)c2)CCCCC1 | -66.7 |
| O=[N+]([O-])c1ccccc1-n1cnc2ccccc21 | -18.2 |
| CN(C)c1ccc(C2C3C(=O)N(c4ccc(C(=O)O)cc4)C(=O)C3ON2c2ccccc2)cc1 (stereo not shown) | 7.23 |
| COc1cc(/C=C2/C(=N)N3C=CSC3=NC2=O)ccc1OCCCOc1cc(C)ccc1C | 2.54 |
| Cc1ccc(N(CC2CO2)S(=O)(=O)c2ccc([N+](=O)[O-])cc2)cc1 (stereo not shown) | -69.3 |
| O=C(OCc1nnc(-c2ccccc2)o1)c1cc2ccccc2cc1O | 8.95 |
| CC(NC(=O)Cn1cc(C(=O)C2CC2)c2ccccc21)c1ccccc1 (stereo not shown) | 4.74 |
| CCOC(=O)C1(CCCc2ccccc2)CCN(C(=O)C2CCCN(C(N)=O)C2)CC1 (stereo not shown) | -72.4 |
| Fc1ccc(NC(=S)Nc2cccnc2)c(F)c1F | 20.1 |
| CN(Cc1ccccc1)C(=O)C1CCN(S(=O)(=O)c2cc([N+](=O)[O-])ccc2Cl)CC1 | -54.6 |
| Cc1ccc(C(=O)NNC(=O)c2ccc(Br)s2)cc1S(=O)(=O)N1CCOCC1 | -26.2 |
| Cc1cc(Nc2ccc3c(c2)OCCO3)c2cccc(C)c2n1.Cl | -40.7 |
